Screening data as filed in PubChem BioAssay.
In the library only some 1% were active in any assay of this set; here they are far more common.
GPT2 inh – GPT2 alanine aminotransferase inhibition; Q8TD30; Recombinant GPT2, coupled pyruvate oxidase/HRP Amplex Red fluorescence; Potency, µM (highest dose often 57.7 µM), without a hit: top-dose activity change, negative = inhibition, actives largely listed as inhibitors; 0.25% of 100,000 active; AID 1671188; further: potency means the concentration at half of the fitted maximal effect; nearly all actives have a fitted effect of over 60% in size
Target sequence (Q8TD30 whole entry, looked up): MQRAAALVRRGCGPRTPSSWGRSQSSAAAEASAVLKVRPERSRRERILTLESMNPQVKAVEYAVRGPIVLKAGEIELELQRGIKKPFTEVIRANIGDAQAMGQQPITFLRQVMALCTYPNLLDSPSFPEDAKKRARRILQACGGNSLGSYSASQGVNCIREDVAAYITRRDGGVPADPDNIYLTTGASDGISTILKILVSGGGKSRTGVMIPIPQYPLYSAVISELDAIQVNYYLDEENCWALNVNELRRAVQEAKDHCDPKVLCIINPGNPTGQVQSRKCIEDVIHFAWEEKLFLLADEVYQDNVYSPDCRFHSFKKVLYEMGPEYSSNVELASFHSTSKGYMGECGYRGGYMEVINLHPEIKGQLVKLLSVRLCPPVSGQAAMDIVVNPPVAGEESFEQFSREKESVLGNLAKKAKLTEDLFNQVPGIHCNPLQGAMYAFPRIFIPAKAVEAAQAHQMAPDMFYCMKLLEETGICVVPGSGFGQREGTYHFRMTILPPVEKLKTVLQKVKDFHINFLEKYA
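GPT2 10ng/uL, a-KG 250uM, L-Ala 2mM, HEPES pH7.5 + 0.0001% Tween; 30 min RT. Then Amplex mix (PO/HRP/ThPP), 30 min RT dark, fluorescence. AOA 50uM used as positive control.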
SNCA viab count – cell viability loss counter-screen; HEK-293-SNCA-luc viability, GF-AFC fluorescence, 24 h; Potency, µM (doses to about 57.1 µM), inactives show at the top dose activity change, negative = cytotoxicity, hits mostly cytotoxic; 0.12% of 150,000 active;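 further: potency means the concentration at half of the fitted maximal effect; 0% = DMSO-treated cells and -100% = medium-only wells without cells; nearly all actives have a fitted effect of over 30% in size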
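HEK-293-SNCA-luc cells (1500/well) plated 24 h, then exposed 24 h to a dilution series; GF-AFC added 30 min at 37C, fluorescence 405/540 nm; normalised to medium-only and DMSO wells, Hill fit.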
SNCA expr inh – inhibitors of alpha-synuclein (SNCA) gene expression. HEK-293 SNCA-luciferase knock-in, luminescence, 24 h. Potency, µM (top dose mostly 57.2 µM), for the others: top-dose activity change, negative = inhibition, actives largely listed as inhibitors. 0.17% of 140,000 active;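 further: potency means the concentration at half of the fitted maximal effect; plate controls were DMSO cells for no effect and cell-free wells for full effect; nearly all actives have a fitted effect of over 45% in size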
IP6K1 inhibitor – inhibitors of human IP6K1 | Q92551 | IP6K1 kinase, ADP-Glo luminescence, 2 h; hits give low values | activity change, % (series mostly up to about 58 µM) | 0.81% of 140,000 active | AID 1645851; in the data active means activity change below about -25%
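ADP-Glo luminescence measures ADP made by human IP6K1 during a 2 h RT reaction with ATP/IP6 (mix at 1.3 mM/130 uM); top library doses 57.5 and 19.1 uM final.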
IP6K1 conf – confirmation of human IP6K1 inhibitors. shares compounds with IP6K1 inhibitor. recombinant IP6K1 kinase, ADP-Glo luminescence, 2 h. Potency, µM (titrated, usually from 49 µM), without a hit: at the highest dose activity change, negative = inhibition, actives largely listed as inhibitors. 13% of 1,200 active. AID 1645852; further: potency means the concentration at half of the fitted maximal effect; nearly all actives have a fitted effect of over 65% in size
Active calls of the source: *; ! = not active in a repeat; [ ] = dose if it differs, or a comment. Unless noted, the call rests on the fitted dose curve; in most records, active means well fitted curve in the direction sought with a large enough effect; inconclusive means small, poorly fitted or top-dose-only effect, or another doubt; inactive means no such curve, though single readings can be large; an effect the other way counts as inactive or inconclusive. Unless noted, on the % scale 0 is the no-effect control and ±100 the full control effect.

Screening Cc1nn(-c2ccccc2)c2c1C(C1CC1)N(C1CCCN(C(=O)c3ccccc3F)C1)C2=O (configuration not stated) returned IP6K1 inhibitor 14.
For COc1ccc(OCC(O)CN2CCC(=O)N(Cc3ccccc3)Cc3cc(OC)ccc32)cc1 (configuration not stated) the results were IP6K1 inhibitor 9.
Screening CSc1ccc(CCNC(=O)c2cnc3c(C)cccn3c2=O)cc1 returned SNCA viab count 13%, SNCA expr inh 31%, IP6K1 inhibitor -29* and IP6K1 conf -21%.
Screening CCCC(=O)c1ccc(OC(=O)c2c(-c3ccccc3Cl)noc2C)cc1 returned SNCA viab count 3%, SNCA expr inh 4%, IP6K1 inhibitor -35* and IP6K1 conf -12%.
Screening Cc1ccc(N2CC(NC(=O)c3ccc(Br)o3)CC2=O)cc1C (configuration not stated) returned SNCA viab count -11%, SNCA expr inh -11% and IP6K1 inhibitor -13.
Screening COc1ccc2c(c1)CN(Cc1ccccc1)C(=O)CCN2C[C@@H](O)COCc1ccccc1 returned IP6K1 inhibitor 15.
`CN[C@@H](CO)C(=O)NCc1nc(-c2ccc(C)cc2)c(-c2ccccn2)[nH]1` gave GPT2 inh -5%, SNCA viab count 6%, SNCA expr inh -5%, IP6K1 inhibitor -45* and IP6K1 conf -10%.
For OCCCNc1cc(-c2ccnc(Nc3cccc(Cl)c3)n2)ccn1 the results were GPT2 inh inconclusive, SNCA viab count inconclusive, SNCA expr inh inconclusive, IP6K1 inhibitor -26* and IP6K1 conf inconclusive.
Cc1ccc(/C=C/c2onc(C)c2S(=O)(=O)N2CCC(C(=O)NCc3ccco3)CC2)cc1 was read as SNCA viab count -4%, SNCA expr inh 3% and IP6K1 inhibitor 4.
For O=C(CCc1ccc(O)cc1)c1c(O)cc(O)cc1O the results were GPT2 inh 6.9µM*!, SNCA viab count -1%, SNCA expr inh -7% and IP6K1 conf 5.2µM*.
Cn1cc(-c2cc(=O)c3ccnc(Nc4ccc5[nH]ccc5c4)c3o2)cn1 was read as GPT2 inh inactive, SNCA viab count -15%[87.6 µM], SNCA expr inh -6%[87.6 µM], IP6K1 inhibitor -38* and IP6K1 conf inconclusive.
Screening CC1=C[C@@H](CNS(=O)(=O)c2cccc(F)c2)[C@H](C(C)C)C[C@H]1CC(=O)O returned GPT2 inh -50%[88.5 µM], SNCA viab count 5%[87.6 µM], SNCA expr inh -18%[87.6 µM] and IP6K1 inhibitor -11.
For COc1cc(N2C(=O)CSC23C(=O)N(C)c2ccccc23)cc(OC)c1OC (configuration not stated) the results were SNCA viab count -1%, SNCA expr inh 2% and IP6K1 inhibitor 6.
Screening CCOc1ccc(CN2CCN(Cc3ccc4c(c3)c3ccccc3n4CC)CC2)cc1 returned SNCA viab count -4%, SNCA expr inh -2%, IP6K1 inhibitor -32* and IP6K1 conf 7%.
For O=C(NCC(O)CO)c1ccncc1Nc1ccc(I)cc1F (configuration not stated) the results were GPT2 inh inactive, SNCA viab count 2% and IP6K1 inhibitor 5.
`COc1ccc(OCC(O)CN2CCC(=O)N(CC3CC3)Cc3cc(F)ccc32)cc1` (configuration not stated) gave IP6K1 inhibitor -12.
Screening Oc1cccc(-c2nc(N3CCOCC3)c3oc4ncccc4c3n2)c1 returned GPT2 inh inactive, SNCA viab count -9%[87.6 µM], SNCA expr inh inconclusive and IP6K1 conf inconclusive.
Screening CN(C)C(=O)C(C)(C)Oc1nn(Cc2cccc(Cl)c2)c2ccccc12 returned GPT2 inh -13%[88.5 µM], SNCA viab count -17%[87.6 µM], SNCA expr inh inconclusive and IP6K1 inhibitor -6.
COc1cc(-c2nc(-c3c(C)noc3C)cc3cc(CN(C)C)oc23)ccn1 was read as GPT2 inh -24%[88.5 µM], SNCA viab count -15%[87.6 µM], SNCA expr inh 3%[87.6 µM], IP6K1 inhibitor -33* and IP6K1 conf inconclusive.
Screening Cn1nccc1Nc1nccc(-c2ccn([C@H](CO)c3ccc(Cl)c(F)c3)c(=O)c2)n1 returned GPT2 inh 1%, SNCA viab count 1%, IP6K1 inhibitor -36* and IP6K1 conf 8.2µM*.
For CCc1nc2ccccc2n1CCCCOc1ccccc1C the results were SNCA viab count 0%, SNCA expr inh inconclusive, IP6K1 inhibitor -30* and IP6K1 conf -22%.
Screening O=C(Cc1ccc(Cl)cc1)Nc1ccc2nn(-c3ccccc3)nc2c1 returned SNCA viab count 3%, SNCA expr inh 27% and IP6K1 inhibitor -10.
Screening Nc1cccc(-c2ccc(N3CCOCC3)nn2)c1 returned GPT2 inh inactive, SNCA viab count 6%, SNCA expr inh inconclusive, IP6K1 inhibitor -30* and IP6K1 conf inconclusive.
`Cc1cc(C)c(NC(=O)Cn2c(=O)n(-c3ccc(F)cc3)c(=O)c3c(C)c(C(=O)N(C)C)sc32)c(C)c1` gave SNCA viab count 13%, SNCA expr inh 4%, IP6K1 inhibitor -27* and IP6K1 conf -6%.
Screening COc1ccccc1OC1(C(=O)O)CCN(Cc2cnn(C)c2C)CC1 returned GPT2 inh 0%[11.5 µM], SNCA viab count inconclusive, SNCA expr inh 47%, IP6K1 inhibitor -29* and IP6K1 conf -3%.
For COc1ccc(NC(=O)C2=CC(c3ccco3)=NS(=O)(=O)N2C)cc1 the results were SNCA viab count 1%, SNCA expr inh 27%, IP6K1 inhibitor -30* and IP6K1 conf -20%.
CN(Cc1ccc(F)cc1)c1ccc2ncc(Nc3ccnc(N4CCOCC4)c3)n2n1 was read as GPT2 inh inactive, SNCA viab count -18%[87.6 µM], SNCA expr inh inconclusive and IP6K1 inhibitor -21.
CN1CCN(c2cccc(Nc3nc4c(-c5ccc(S(C)(=O)=O)cc5)cccn4n3)c2)CC1 was read as GPT2 inh inactive, SNCA viab count 22%, SNCA expr inh 11%, IP6K1 inhibitor -11 and IP6K1 conf 1%.
Screening Cc1ccsc1CN1CCn2nnc(CCC(=O)NCc3ccccc3)c2C1 returned GPT2 inh inactive, SNCA viab count -19%, SNCA expr inh -16% and IP6K1 inhibitor 12.
Screening O=C(Nc1cccc(-c2ccc(N3CCOCC3)nn2)c1)Nc1ccccc1F returned GPT2 inh inactive, SNCA viab count -22%, SNCA expr inh -1%, IP6K1 inhibitor -32* and IP6K1 conf inconclusive.
For Cc1nn(-c2ccccc2)c2c1C(C(C)C)N(C1CCN(C(=O)Cc3cccc(Cl)c3)C1)C2=O (configuration not stated) the results were IP6K1 inhibitor 3.
For CCOC(=O)c1c(NC(C)=O)c2c3c(sc2n1Cc1nc(-c2cccc(Cl)c2)oc1C)CCCC3 the results were SNCA viab count 3%, SNCA expr inh -15% and IP6K1 inhibitor -5.
